Only some compounds are listed: those with a hit (about 3.4% of all), similar ones and a draw of the others.
MITF primary: MITF inhibitors, primary screen, biochemical, AlphaScreen, human; AlphaScreen MITF homodimerization, bead proximity signal; 650,000 tested, 0.91% active; inhibition, % at 2.6 µM; in the data active = inhibition above about 50%;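 also: 0% = vehicle wells with protein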
FBW7 activator: FBW7 E3 ligase activators, primary screen, biochemical, AlphaScreen, human; 650,000 tested, 0.13% active; F-box/WD repeat-containing protein 7 (Homo sapiens), Q969H0; AlphaScreen FBW7–phospho-cyclin E peptide binding, activator screen; normalized activity (activation), % at 26.1 µM; AID 1259310, 2017; in the data active = normalized activity above about 1.9%;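 also: purified mutant Fbw7 with reduced substrate affinity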
GPR151 activ: activators of human GPR151, primary screen, cell-based, PathHunter beta-arrestin, luminescence. G-protein coupled receptor 151 (Homo sapiens), Q8TDV0. PathHunter beta-arrestin GPR151 cells. activation, % at 11.2 µM. 650,000 tested, 1% active; in the data active = activation above about 4.9%;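 also: 0% = median of compound wells and 100% = cells with positive control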
TEAD-YAP inh: TEAD-YAP interaction inhibition, primary screen, TEAD-YAP interaction inhibitor project, luminescence, HEK-TIYL cells | TEAD-Gal4/YAP UAS-luciferase luminescence | inhibition, % at 9.12 µM | 640,000 tested, 1.4% active | AID 1259422, 2018; in the data active = inhibition above about 32%;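 also: 0% = median of test compound wells and 100% = reference inhibitor wells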
GPR151 conf act: GPR151 activators, triplicate retest, confirmation, cell-based, PathHunter beta-arrestin, luminescence. activation, % at 11.2 µM. shares compounds with GPR151 activ. GPR151 PathHunter beta-arrestin cells, 90 min; % of EA-reagent control over plate median. 6,700 tested, under 10 active;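 active = mean percent activation across replicates above the confirmation screen cutoff of 4.91%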
GPR119 ag: GPR119 activators in beta-arrestin cells, counter-screen for GPR151 activator project, cell-based, PathHunter beta-arrestin, luminescence, triplicate; activation, % at 11.2 µM; AID 1508611, 2020; shares compounds with GPR151 activ; 90 min; 0 = compound-well median, 100 = enzyme-acceptor control; 6,700 tested, 0.3% active;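 active = mean percent activation in the counterscreen above 29.09%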;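 also: counterscreen on off-target GPR119 to flag nonselective hits from the GPR151 activator screen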
Target sequence (Q8TDV5 whole entry, looked up): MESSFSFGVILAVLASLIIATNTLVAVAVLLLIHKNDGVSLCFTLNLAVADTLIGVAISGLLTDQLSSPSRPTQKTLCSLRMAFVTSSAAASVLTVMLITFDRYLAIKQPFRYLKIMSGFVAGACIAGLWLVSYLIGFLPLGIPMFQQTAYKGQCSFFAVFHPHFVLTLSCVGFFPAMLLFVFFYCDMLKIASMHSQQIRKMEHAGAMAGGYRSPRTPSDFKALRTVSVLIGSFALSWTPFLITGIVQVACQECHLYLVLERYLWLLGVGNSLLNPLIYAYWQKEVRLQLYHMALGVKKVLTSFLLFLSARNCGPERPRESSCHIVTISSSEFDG
Numbers without * were called inactive; nt = no result shown.

SMILES	MITF primary	FBW7 activator	GPR151 activ	TEAD-YAP inh	GPR151 conf act	GPR119 ag
CC1CCC(C(C)C)C(OC(=O)Cn2c[n+](CC(=O)OC3CC(C)CCC3C(C)C)c3ccccc32)C1 (stereo not given)	13.8	-0.1	1.2	5.2	nt	nt
Cc1cccc(-c2nc(CS(=O)CC(=O)N3CCCC3)c(C)o2)c1 (stereo not given)	13.6	0.1	8.2*	7.4	-1.8	-12.6
O=C(CN(c1cccc(Cl)c1)S(=O)(=O)c1ccc(Cl)cc1)N1CCOCC1	-3.3	-0.1	9.1*	1.8	-0.4	-6.5
Cc1nc(NC(C)c2ccccc2)cc(-c2ccccc2F)n1 (stereo not given)	11.7	0.1	5.8*	1.8	-1.6	-9.6
CCCCn1c(N/N=C(/C)c2ccccc2)nc2c1c(=O)[nH]c(=O)n2C	11.4	0.2	-0.2	-1.2	nt	nt
O=C(N/N=C/c1ccc(Oc2ccc([N+](=O)[O-])cn2)cc1)c1cccc([N+](=O)[O-])c1	2.3	0.0	5.0*	8.8	-0.4	-0.8
c1ccc(CN2CCC(Nc3ncnc4nc(Nc5ccc(N6CCOCC6)cc5)[nH]c34)CC2)cc1	9.0	-0.3	0.1	2.9	nt	nt
Cc1ccc(NC(=O)c2ccc(CNc3c(N4CCOCC4)c(=O)c3=O)cc2)cc1F	1.4	-0.1	5.0*	-7.5	0.1	-9.1
Cc1sc2ncn3c(SCC(=O)c4ccc5c(c4)OCCO5)nnc3c2c1C	14.5	-0.2	-0.7	7.0	nt	nt
CCc1nnc(NC(=O)C2(c3cccc(F)c3)CCCC2)s1	7.7	0.0	5.2*	0.0	0.7	-2.0
c1cncc(-c2nc(-c3ccncc3)cc(N3CCCCC3)n2)c1	13.2	0.0	5.2*	15.9	-1.1	-8.4
COC(=O)c1ccc(SCC(=O)NCc2ccccc2)c([N+](=O)[O-])c1	2.5	0.0	7.4*	5.6	0.1	-6.4
COC(=O)C(NC(=O)c1ccco1)(Nc1sc2c(c1C#N)CCC(C(C)(C)C)C2)C(F)(F)F (stereo not given)	0.2	0.1	-1.7	-7.6	nt	nt
Nc1ncnc(N(c2ccccc2)C2CCCCC2)c1[N+](=O)[O-]	16.2	-0.1	0.9	-4.8	nt	nt
O=C(Cn1cnc2c(cnn2-c2ccc(Cl)cc2)c1=O)N1CCOCC1	10.2	0.1	-2.4	8.4	nt	nt
Cc1cc2oc(C(=O)Nc3cccnc3)c(C)c2cc1C	7.4	-0.1	0.3	-28.6	nt	nt
CCOC(=O)c1sc(N2C(=O)C(=O)/C(=C(/O)c3ccc(C)cc3)C2c2cccc(Br)c2)nc1C (stereo not given)	-4.0	0.0	-0.5	-11.2	nt	nt
COC(=O)C(Sc1cc2c(cc1O)OCO2)(C(F)(F)F)C(F)(F)F	4.6	-0.3	5.3*	2.6	0.0	1.0
O=C1CC(c2nnc(Cc3ccccc3Cl)o2)CN1c1ccccc1 (stereo not given)	-12.3	-0.1	5.5*	5.8	-0.5	-10.3
O=c1oc2ccccc2c(O)c1Cc1cc(Cl)c2cccnc2c1O	16.3	0.3	1.3	0.6	nt	nt
CCOc1ccc(C(=O)Nc2nc3c(ccc4ccccc43)s2)cc1	4.7	0.3	5.5*	0.2	-0.7	-2.8
COC(=O)c1cc(NC(=O)Cn2cnc3ccccc3c2=O)cc(C(=O)OC)c1	1.8	-0.1	-0.7	-12.1	nt	nt
Cc1ccc(NC(=O)c2ccc(F)cc2C)cc1	2.9	-0.3	5.3*	-20.9	0.0	-2.7
Cc1ccc(NC(=O)CSc2nc3c(c(=O)n2C)SCC3)c(C)c1	4.7	0.0	7.4*	24.7	0.2	6.0
O=C(c1cnccc1Nc1ccc2[nH]ncc2c1)N1CC[C@@H](O)C1	4.8	0.1	-0.6	8.4	nt	nt
SMILES	MITF primary	FBW7 activator	GPR151 activ	TEAD-YAP inh	GPR151 conf act	GPR119 ag
Cc1cc(C)nc(SCC(=O)NNC(=O)c2ccccc2Br)n1	19.7	0.0	6.0*	11.5	0.5	0.4
CC1CCC2(CC1)NC(=O)N(CC(=O)Nc1ccccc1C(=O)Nc1ccccc1)C2=O (stereo not given)	-7.3	0.1	-0.1	10.1	nt	nt
COc1ccccc1N1CCN(C(=O)CN(c2cccc(Cl)c2C)S(C)(=O)=O)CC1	17.7	0.3	4.1	1.3	nt	nt
CCOC(=O)C1(CCc2ccccc2)CCN(Cc2cnc(C)s2)CC1	-2.3	-0.1	9.8*	-5.3	0.0	-5.9
C#CCOc1cc(Br)c(CNCCO)cc1OC	-15.1	1.0	-1.5	-7.0	nt	nt
Cc1ccc(OCC(=O)N(C)C2CCCCC2)cc1C	-5.0	-0.2	5.0*	-73.1	-0.9	6.9
COc1ccc(/C=N\Nc2nnc3c(n2)[nH]c2c(C)cccc23)cc1OC	13.1	0.6	9.7*	-11.6	-0.4	7.6
CC(=O)Nc1ccc2oc(-c3ccncc3)nc2c1	0.7	0.0	5.1*	-22.5	0.1	-0.6
CC(C)CC(=O)NC(c1ccc2c(c1)OCO2)c1c(O)ccc2ccccc12 (stereo not given)	5.2	-0.1	5.2*	1.2	0.0	2.7
CCn1c(SCC(=O)NCc2cccs2)nnc1-c1cccs1	4.9	0.1	6.9*	20.7	-0.4	-0.5
CN(CC(=O)c1ccc2cc[nH]c2c1)Cc1ccccc1	14.2	0.7	5.3*	-19.7	0.0	-6.8
CC(C)(C)c1ccc(C(=O)NC(=S)Nc2cc(-c3nc4ncccc4o3)ccc2Cl)cc1	-9.8	0.1	5.1*	-41.7	-0.1	5.9
CCOCCCNC(=O)c1c(N)n(CCc2ccccc2)c2nc3ccccc3nc12	-17.6	0.2	0.7	4.6	nt	nt
O=C(Cc1ccccc1)Nn1c(SCC(=O)c2ccc(Cl)cc2)nc2ccccc2c1=O	-9.9	0.3	3.0	-7.8	nt	nt
COC(=O)c1c(NC(=O)c2ccc([N+](=O)[O-])cc2)sc(C(=O)N2CCOCC2)c1C	13.2	0.1	5.5*	-1.2	0.6	4.3
Brc1c(OCc2nc(-c3cccnc3)no2)ccc2ccccc12	-7.0	-0.3	7.1*	-10.0	0.8	9.3
CCC(c1nnnn1C(C)(C)C)N(CCCO)Cc1cc2cccc(C)c2[nH]c1=O (stereo not given)	-9.5	-0.2	-0.2	-6.4	nt	nt
CCSc1nc2c(c(=O)n1C)C1(CCCCC1)Cc1ccccc1-2	-8.3	-0.1	-0.1	-5.5	nt	nt
COc1ccc(C(=O)NNC(=O)COc2ccc3ccccc3c2)cc1	-4.2	0.4	0.2	-6.2	nt	nt
O=C1N(C2CCCC2)C[C@@H]2C[C@@H](c3cccn3-c3nccs3)N3CCC[C@@]123	5.8	0.2	6.4*	4.0	0.9	4.5
CCCCCCNC(=O)c1ccc2nc(-c3cccs3)c(-c3cccs3)nc2c1	-2.5	-0.2	1.2	2.6	nt	nt
CCOC(=O)Cc1c(C)c2ccc(N(CC)CC)cc2oc1=O	-14.4	1.1	7.2*	-9.5	0.0	9.8
